Source: PubChem BioAssay AID828 (The Scripps Research Institute Molecular Screening Center, 2007)
In all, about 140,000 compounds went through this assay and about 550 (0.39%) were called active. Cut-off read from the data, not from the text of the source: active = inhibition above about 27%; inactive = the rest. The sample as a whole holds a higher share of actives than the screen did.

target: Galanin receptor type 2 (Homo sapiens) (UniProt O43603); test: GALR2 antagonists in receptor-expressing cells, primary screen (AID 828); details: antagonist mode, at 4 µM, hits give high values;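 note: cells stimulated with galanin 1-16 at roughly its EC80; 0% = agonist challenge control and 100% = basal control without agonist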
Sequence (O43603 whole entry, looked up): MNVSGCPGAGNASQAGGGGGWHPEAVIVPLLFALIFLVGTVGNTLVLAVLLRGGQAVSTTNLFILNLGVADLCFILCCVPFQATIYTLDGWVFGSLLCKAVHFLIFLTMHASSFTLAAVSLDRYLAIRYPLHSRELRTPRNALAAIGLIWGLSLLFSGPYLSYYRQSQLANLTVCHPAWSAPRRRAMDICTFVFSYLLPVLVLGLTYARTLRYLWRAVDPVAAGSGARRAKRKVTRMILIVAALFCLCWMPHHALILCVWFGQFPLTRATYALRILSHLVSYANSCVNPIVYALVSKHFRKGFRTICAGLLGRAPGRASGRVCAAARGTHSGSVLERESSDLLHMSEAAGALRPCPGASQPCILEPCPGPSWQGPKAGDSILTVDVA

Row | Compound | inhibition
1 | N#Cc1ccccc1Sc1ccccc1C(=O)OCC(=O)NC1CCCCC1 | -1.21% (inactive)
2 | CCc1ccc2c(c1)C1(NN=C(c3ccccc3)S1)C(=O)N2 (configuration not stated) | 28.2% (active)
3 | O=C(CNC(=O)OCc1ccccc1)Oc1cc2oc(=O)cc(-c3ccccc3)c2cc1Cl | 31.1% (active)
4 | O=C1CCCN1CCCNc1ncnc2c1[nH]c1ccccc12 | 22.8% (inactive)
5 | COc1ccc(NC(=O)c2nc(-n3nc(C)cc3C)ccc2Cl)cc1Cl | -4.22% (inactive)
6 | COc1cc(C(=O)NCc2nnc(SCC(=O)Nc3nc4ccc(C)cc4s3)o2)cc(OC)c1OC | -19.9% (inactive)
7 | c1ccc(-c2cc3c(NCC4COc5ccccc5O4)ncnc3s2)cc1 (configuration not stated) | -0.87% (inactive)
8 | CN(c1nc2ccccc2n2c(-c3ccco3)nnc12)S(=O)(=O)c1ccccc1 | 3% (inactive)
9 | COc1ccc(N(C(=O)c2ccc(C)cc2)S(=O)(=O)c2cccs2)cc1 | 5.74% (inactive)
10 | CC(=O)Nc1ccc(NC(=O)C(C)OC(=O)c2ccccc2C(=O)c2ccc(Cl)c([N+](=O)[O-])c2)cc1 (configuration not stated) | 25.8% (inactive)
11 | Fc1ccc2[nH]c3c(N4CCN(Cc5ccc6c(c5)OCO6)CC4)ncnc3c2c1 | 44.8% (active)
12 | CC(=O)Nc1ccc(S(=O)(=O)Nc2nc(-c3ccc(C(C)(C)C)cc3)cs2)cc1 | -2.4% (inactive)
13 | S=c1[nH]nc(-c2cccnc2)n1/N=C/C(Cl)=C\c1ccccc1 | 18% (inactive)
14 | Cc1cc(N2CCN(Cc3ccc4c(c3)OCO4)CC2)n2ncnc2n1 | -5.12% (inactive)
15 | COc1ccc(C(C(=O)NC2CCCCC2)N(C(=O)CCl)c2ccccc2Cl)cc1 (configuration not stated) | 3.18% (inactive)
16 | O=C(NCCc1ccccc1)C1CCC(Cn2c(=O)c3ccccc3n(Cc3cccnc3)c2=O)CC1 (configuration not stated) | -3.73% (inactive)
17 | COc1ccc(C2NC(=S)NC3=C2CCc2ccccc23)cc1OC (configuration not stated) | -4.17% (inactive)
18 | Cc1cc(Br)ccc1SCC(=O)OCC(=O)NCc1ccc2c(c1)OCO2 | 1.98% (inactive)
19 | CCCc1nc2c([nH]1)C(c1cccnc1)C(C#N)=C(N)O2 (configuration not stated) | 1.63% (inactive)
20 | CC(=O)COc1ccc2c(-c3ccccc3)cc(=O)oc2c1 | -10.7% (inactive)
21 | Cc1ccc(NC(=O)NC(=O)N(C2CCCCC2)S(=O)(=O)c2ccccc2)cc1 | 1.91% (inactive)
22 | CC(=O)N/C(=C/c1ccc(OC(F)F)cc1)C(=O)O | -1.23% (inactive)
23 | COC(=O)Cc1cc(=O)oc2c(C)c(O)ccc12 | 39.2% (active)
24 | Cc1cc(C)nc(SC2CCCCC2NS(=O)(=O)c2ccc(Cl)cc2)n1 (configuration not stated) | -14.2% (inactive)

Row | Compound | inhibition
25 | Cc1cc(Oc2ccc(Cl)cc2)nc(SCC(=O)c2ccccc2)n1 | -1.42% (inactive)
26 | CN(C)CCNC(CC(=O)Nc1ccc(Cl)c(Cl)c1)C(=O)O (configuration not stated) | -5.57% (inactive)
27 | CCOC(=O)/C(=N\Nc1cc(Cl)ccc1Cl)N1CCN(C)CC1 | -4.67% (inactive)
28 | Cc1ccc(NN=C2C(=O)OC(C)(C)OC2=O)c(C)c1 | 4.74% (inactive)
29 | CC1CN(C(=S)SCC(=O)c2ccccc2)CC(C)O1 (configuration not stated) | -1.6% (inactive)
30 | CNC(=O)c1ccsc1NC(=O)c1ccc(S(=O)(=O)N2CCOCC2)cc1 | -4.99% (inactive)
31 | C/C(=N\Nc1ccc([N+](=O)[O-])cc1)c1ccc(-n2nncc2C(C)(C)C)cc1 | -1.64% (inactive)
32 | CCCn1nc(C(=O)Nc2ccc3nc(C)sc3c2)c2ccccc2c1=O | -3.02% (inactive)
33 | O=C(COC(=O)C1CC2C=CC1C2)Nc1ccccc1 (configuration not stated) | -0.08% (inactive)
34 | O=C(NC(Nc1nc2ccc([N+](=O)[O-])cc2s1)(C(F)(F)F)C(F)(F)F)c1ccccc1 | 88.7% (active)
35 | Cc1cccc(N2CCN(C(=O)c3ccccc3NC(=O)C3CCCCC3C(=O)O)CC2)c1 (configuration not stated) | 0.78% (inactive)
36 | C=CCNC(=O)/C(=C\c1cccc([N+](=O)[O-])c1)NC(=O)c1ccccc1 | 3.63% (inactive)
37 | O=C(COc1ccccc1F)NNC(=O)c1ccc(N2CCCCC2)c([N+](=O)[O-])c1 | -5.34% (inactive)
38 | CCOC(=O)Cc1csc(NC(=O)CSc2ccc(Br)cc2)n1 | 6.81% (inactive)
39 | COc1ccc(OC)c(/C=C/C(=O)OCC(=O)Nc2ccc3c(c2)OCCO3)c1 | 4.33% (inactive)
40 | O=[N+]([O-])c1ccccc1SNc1ccccn1 | 0.95% (inactive)
41 | COC(=O)Cc1ccc(N(Cc2ccccc2F)S(=O)(=O)c2ccc(Br)cc2)cc1 | -3.96% (inactive)
42 | Cc1ccc(S(=O)(=O)c2ccc(Oc3ccccc3)cc2)cc1 | -10.2% (inactive)
43 | Cc1ccc(Nc2nc(CSc3nnc(-c4ccncc4)n3-c3ccccc3C)cs2)cc1 | -7.55% (inactive)
44 | COc1ccc(NS(=O)(=O)c2ccc(NC(=O)c3ccc(N(C)S(C)(=O)=O)cc3)cc2)cc1 | 3.65% (inactive)
45 | CCCSc1nc2[nH]ncc2c(=O)[nH]1 | -7.72% (inactive)
46 | CCCN(CCC)c1c([N+](=O)[O-])c(=O)oc2ccccc12 | 7.9% (inactive)
47 | COC(=O)COc1ccc2oc(=O)cc(C)c2c1 | 4.15% (inactive)
